Here are results for ten compounds from PubChem BioAssay (NCI).

Compounds without any hit were thinned out: in the full panel of roughly 83,000, 20% have a hit.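 The endpoint reported here, percent growth, reads 100 for growth as untreated, 0 for no net growth and -100 for all cells dead.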 A number with no mark means an inactive call. Activity calls are given as the source filed them. The calls were made as follows: active = growth percent below 10; inactive = the rest.

Holding throughout (experiment): NCI-60 one-dose screen, 48 h (100 = growth as untreated, 0 = no growth, -100 = all killed)
The subject of one assay is SR leukemia. To be noted: 10 µM.
A further assay relates to OVCAR-8 ovarian. To be noted: 10 µM.
For another assay, the system named is OVCAR-5 ovarian. To be noted: 10 µM.
Another assay relates to OVCAR-4 ovarian. The settings on record: 10 µM.
The test system of a further assay is SK-OV-3 ovarian. The settings on record: 10 µM.
The next assay concerns IGROV1 ovarian. To be noted: 10 µM.
The subject of the next assay is OVCAR-3 ovarian. The settings on record: 10 µM.
A further assay relates to NCI/ADR-RES ovarian. To be noted: 10 µM.
For a further assay, the system named is T-47D breast. The settings on record: 10 µM.
A further assay has as its system MDA-MB-435 melanoma. The settings on record: 10 µM.
The subject of the next assay is MCF7 breast. The settings on record: 10 µM unless noted.
In the next assay the test system is HCT-116 colon. The settings on record: 10 µM.
For another assay, the system named is HCC-2998 colon. To be noted: 10 µM.
Another assay relates to KM12 colon. The settings on record: 10 µM.
A further assay deals with BT-549 breast. To be noted: 10 µM.
The test system of the next assay is SW-620 colon. The settings on record: 10 µM.
The test system of a further assay is HS 578T breast. To be noted: 10 µM.

With `OCc1cccc2ccccc12`, the growth with SR leukemia is 104%; in the assay with OVCAR-8 ovarian, 111%; in the assay with OVCAR-5 ovarian, 111%; with OVCAR-4 ovarian, 109%; with SK-OV-3 ovarian, 110%; with IGROV1 ovarian, 120%. The growth in the assay on OVCAR-3 ovarian is 105%; with NCI/ADR-RES ovarian it was 105%; in the assay with T-47D breast, 103%; in the assay on MDA-MB-435 melanoma it was 116%; in the assay with MCF7 breast it was 96.3%; in the assay on HCT-116 colon, 103%. Also, the results for the growth in the assay on HCC-2998 colon and in the assay with KM12 colon were 108% and 107%, respectively.

As to `c1cc[n+](C2c3ccccc3C([n+]3ccccc3)c3ccccc32)cc1` (stereo not given), the growth was 50.6% in the assay on SR leukemia; 46.8% with OVCAR-8 ovarian; 95% in the assay on OVCAR-5 ovarian; 75.3% in the assay with OVCAR-4 ovarian; 92.5% in the assay with SK-OV-3 ovarian; 30.4% in the assay on IGROV1 ovarian. Further, the growth in the assay with OVCAR-3 ovarian was 77.1%; in the assay with NCI/ADR-RES ovarian, 106%; with T-47D breast it was 75.5%; in the assay on BT-549 breast it was 100%; in the assay with MDA-MB-435 melanoma, 79.3%; with SW-620 colon, 69.8%. The growth with MCF7 breast is 68.8%; in the assay on HCT-116 colon, 68.2%; with HCC-2998 colon, 68.2%.

In the case of `N#CSc1cc(S(N)(=O)=O)ccc1N`, the growth with SR leukemia is 116%; in the assay with OVCAR-8 ovarian it was 102%; in the assay on OVCAR-5 ovarian, 107%; in the assay with OVCAR-4 ovarian, 108%; in the assay with SK-OV-3 ovarian, 108%; with IGROV1 ovarian, 106%. For the same compound, the growth in the assay on OVCAR-3 ovarian is 113%; in the assay on HS 578T breast, 115%; with NCI/ADR-RES ovarian it was 108%; with T-47D breast, 104%; with BT-549 breast, 98.6%; in the assay with MDA-MB-435 melanoma, 120%. The growth with SW-620 colon was 107%; with MCF7 breast, 94.5%; in the assay with HCT-116 colon it was 102%; with KM12 colon, 107%.

Regarding `O=C(O)/C=C/c1ccc2c(c1)CCC2`, the growth with SR leukemia was 80.2%; with OVCAR-8 ovarian, 99.8%; with OVCAR-5 ovarian, 97.8%; with OVCAR-4 ovarian, 104%; in the assay with SK-OV-3 ovarian, 99.6%; in the assay on IGROV1 ovarian, 118%. Further, the growth is 117% in the assay with OVCAR-3 ovarian; 109% with NCI/ADR-RES ovarian; 104% in the assay with T-47D breast; 100% with BT-549 breast; 99.8% in the assay with MDA-MB-435 melanoma; 106% in the assay on SW-620 colon. The growth is 109% in the assay with MCF7 breast, 105% in the assay on HCT-116 colon, 108% with HCC-2998 colon and 106% in the assay on KM12 colon.

Take `C/C(O)=C(\C=N\C(N)=S)C(=O)Nc1ccccc1`: the growth is 91.7% in the assay with SR leukemia; 99.7% in the assay on OVCAR-8 ovarian; 113% in the assay on OVCAR-5 ovarian; 101% in the assay with OVCAR-4 ovarian; 100% in the assay on SK-OV-3 ovarian; 103% in the assay on IGROV1 ovarian. In addition, the growth in the assay on OVCAR-3 ovarian was 108%; in the assay with NCI/ADR-RES ovarian, 110%; with T-47D breast, 102%; in the assay with BT-549 breast it was 108%; in the assay with MDA-MB-435 melanoma, 110%; with SW-620 colon, 110%. Moreover, the growth in the assay with MCF7 breast was 102%; in the assay with HCT-116 colon it was 102%; in the assay with HCC-2998 colon, 110%.

`Oc1ccc(Cc2ccccc2)c2cccnc12`: the growth in the assay with SR leukemia is 5.04% (active); in the assay on OVCAR-8 ovarian it was 15.5%; with OVCAR-5 ovarian, 37.2%; with OVCAR-4 ovarian it was 23.1%; in the assay on SK-OV-3 ovarian it was 19.9%; in the assay on IGROV1 ovarian it was -4.71% (active). In addition, the growth is 28.9% in the assay on OVCAR-3 ovarian; 0.0508% (active) in the assay with NCI/ADR-RES ovarian; 25.3% in the assay on T-47D breast; 11% in the assay on BT-549 breast; 32.2% in the assay with MDA-MB-435 melanoma; 31.4% in the assay on SW-620 colon. The growth in the assay on MCF7 breast was 14.1%; in the assay with HCT-116 colon, 7.1% (active); with HCC-2998 colon, 26.2%; with KM12 colon, 24.8%.

For the compound `COc1ccc(C(C)C=O)cc1` (stereo not given), the growth in the assay with SR leukemia was 102%; in the assay on OVCAR-8 ovarian, 109%; in the assay on OVCAR-5 ovarian it was 117%; with OVCAR-4 ovarian, 110%; in the assay with SK-OV-3 ovarian, 109%; with IGROV1 ovarian, 116%. Moreover, the growth is 108% in the assay with OVCAR-3 ovarian; 104% in the assay on NCI/ADR-RES ovarian; 97.9% in the assay with T-47D breast; 113% in the assay on MDA-MB-435 melanoma; 95.9% in the assay on MCF7 breast; 101% in the assay on HCT-116 colon. Besides, the growth in the assay with HCC-2998 colon is 109%; in the assay on KM12 colon, 107%.

In the case of `O=C(O)CCCC(=O)O`, the growth is 94.7% with SR leukemia; 99.4% with OVCAR-8 ovarian; 104% in the assay on OVCAR-5 ovarian; 84.3% in the assay on OVCAR-4 ovarian; 104% in the assay on SK-OV-3 ovarian; 104% in the assay on IGROV1 ovarian. Moreover, the growth in the assay with OVCAR-3 ovarian was 102%; with NCI/ADR-RES ovarian it was 103%; in the assay with T-47D breast, 128%; in the assay with BT-549 breast, 118%; with MDA-MB-435 melanoma it was 107%; in the assay on SW-620 colon it was 93.1%. The growth in the assay on MCF7 breast is 101%; in the assay with HCT-116 colon it was 100%; with HCC-2998 colon it was 103%; with KM12 colon it was 92.4%.

Consider `C=CCc1cc(C(C)=O)cc(OC)c1O`, for which the growth in the assay with SR leukemia is 113%; in the assay with OVCAR-8 ovarian, 101%; in the assay with OVCAR-5 ovarian, 101%; in the assay on OVCAR-4 ovarian it was 107%; in the assay on SK-OV-3 ovarian, 113%; with OVCAR-3 ovarian, 106%. For the same compound, the growth in the assay with HS 578T breast was 102%; in the assay with NCI/ADR-RES ovarian, 107%; in the assay with T-47D breast it was 118%; in the assay with BT-549 breast, 97.2%; in the assay with MDA-MB-435 melanoma, 113%; in the assay on SW-620 colon, 95.9%. Besides, the growth is 106% with MCF7 breast, 102% in the assay on HCT-116 colon, 96.3% in the assay on HCC-2998 colon and 96.6% in the assay on KM12 colon.

In the case of `O=S(=O)(O)c1ccc(Cl)c(Cl)c1`, the growth in the assay on SR leukemia is 99.8%; with OVCAR-8 ovarian, 114%; in the assay with OVCAR-5 ovarian it was 112%; in the assay on OVCAR-4 ovarian, 106%; with SK-OV-3 ovarian it was 103%; in the assay with IGROV1 ovarian, 122%. Further, the growth was 123% with OVCAR-3 ovarian; 120% in the assay with HS 578T breast; 106% in the assay with NCI/ADR-RES ovarian; 105% in the assay on T-47D breast; 97.7% with BT-549 breast; 100% with MDA-MB-435 melanoma. Also, the growth in the assay with SW-620 colon is 111%; in the assay with MCF7 breast, 99.9%; in the assay on HCT-116 colon it was 105%; with HCC-2998 colon, 104%; with KM12 colon, 111%.
